Screening data deposited in PubChem by National Center for Advancing Translational Sciences (NCATS).
D1 potentiator: Potentiators of Human D1 Dopamine Receptor: qHTS | actives 0.036% (n = 360,000) | HEK293 TREx D1 cells, calcium flux, dopamine EC20 potentiation | AID 504651, 2011 | potentiation, % at 10 µM | D(1A) dopamine receptor (Homo sapiens), P21728; in the data active = potentiation above about 30%; also: 0% is about no effect
Chronic BCR inh: qHTS Assay to Find Inhibitors of Chronic Active B-Cell Receptor Signaling. ABC-DLBCL IkBa-CBG/CBR reporter, luminescence ratio, 4 h. Potency, µM (top dose mostly 46.1 µM), without a hit: at the highest dose activity change, negative = inhibition, most hits filed as inhibitors. actives 0.05% (n = 340,000); active = well fitted inhibition curve with a large enough effect in the signal ratio, with a control signal flat, not every such curve was filed as active; inconclusive = small, poorly fitted or top-dose-only effect, or effect the other way, or a change in a side signal; the % refers to the signal ratio;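 also: potency is read from the fitted curve at half-maximal effect; plate controls were basal doxycycline-induced cells for no effect and cells given 10 µM MG132 for full effect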
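TMD8 ABC-DLBCL cells carrying doxycycline-inducible green luciferase fused to IkappaBalpha plus unfused red luciferase were exposed to compounds (up to 46 uM) for 4 hrs at 37C. Activity came from the overlap-corrected green/red luminescence ratio.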
D1 agonist: Allosteric Agonists of the Human D1 Dopamine Receptor: qHTS; HEK293 T-REx D1 cells, calcium flux, agonist mode; actives 1% (n = 360,000); D(1A) dopamine receptor (Homo sapiens), P21728; activation, % at 2 µM; in the data active = activation above about 30%; also: 0% is about no effect
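Inducible HEK293 T-REx D1 cells, force-coupled to calcium signalling, were plated at 4000 cells/well with tetracycline and held overnight at 30 C. After no-wash calcium dye loading, compound-evoked calcium rise over 180 s flagged agonists.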
D1 antagonist: Antagonist of Human D 1 Dopamine Receptor: qHTS | HEK293 TREx D1 cells, calcium flux, dopamine EC80; active compounds read low | activity change, negative = inhibition, % at 10 µM | actives 3.2% (n = 360,000); in the data active = activity change below about -30%; also: % is scaled to controls: 0 for no effect and ±100 for the full control effect
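Calcium flux readout: force-coupled, inducible Hek293 Trex D1 line, cells induced overnight at 30 C with tetracycline, dye-loaded 30–90 min at RT. Antagonism scored against EC80 dopamine challenge given 180 s after compound.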
D3 antag: qHTS of D3 Dopamine Receptor Antagonist: qHTS; D(3) dopamine receptor (Homo sapiens), P35462; D3R cells, DiscoveRx beta-arrestin luminescence, antagonist mode; active compounds read low; max response, negative = inhibition, %; actives 2.5% (n = 360,000); in the data active = max response below about -50%; inconclusive = no clear call, values can overlap the other calls; also: % is scaled to controls: 0 for no effect and ±100 for the full control effect
Target sequence (P35462 whole entry, looked up): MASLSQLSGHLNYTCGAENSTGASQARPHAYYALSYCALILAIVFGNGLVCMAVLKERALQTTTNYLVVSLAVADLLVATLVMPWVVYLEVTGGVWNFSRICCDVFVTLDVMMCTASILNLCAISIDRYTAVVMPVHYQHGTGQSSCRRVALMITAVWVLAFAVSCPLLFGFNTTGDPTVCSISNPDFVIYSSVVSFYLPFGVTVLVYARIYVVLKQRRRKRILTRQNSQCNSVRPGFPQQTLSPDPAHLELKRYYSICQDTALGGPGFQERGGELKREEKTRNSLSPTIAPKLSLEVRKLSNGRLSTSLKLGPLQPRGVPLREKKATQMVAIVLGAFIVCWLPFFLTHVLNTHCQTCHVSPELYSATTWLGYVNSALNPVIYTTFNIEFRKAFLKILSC
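Cells expressing the human receptor were seeded at 1500 cells/well, incubated overnight at 37 degrees C in 5% CO2, then exposed to library compounds with dopamine controls for 90 minutes at 37 degrees C before luminescent detection.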
D3 ag: qHTS of D3 Dopamine Receptor Agonist: qHTS; D(3) dopamine receptor (Homo sapiens), P35462; D3R DiscoveRx beta-arrestin cells, luminescence, 90 min; max activation, %; actives 0.58% (n = 410,000); AID 652048, 2013; in the data active = max activation above about 30%; also: 0% is about no effect
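Agonist mode: compounds and dopamine controls were applied to plated cells for 90 min at 37 degrees C after an overnight attachment at 1500 cells/well. Luminescent read-out followed 30 - 60 minutes at room temperature with DiscoveRx detection reagent.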
Numbers without * were called inactive; ? = inconclusive; nt = no result given; ! = a repeat was not active. Compounds with a hit are over-represented: about 6% of the library has one in this group of screens.

SMILES	D1 potentiator	Chronic BCR inh	D1 agonist	D1 antagonist	D3 antag	D3 ag
CCCNC(=O)C1(C)CCCN(Cc2cc3ccccc3o2)C1 (stereo not given)	nt	nt	nt	nt	-29	-14
COc1ccccc1C(C(=O)NC1CCCCC1)N(C(=O)c1csnn1)C1CC1 (stereo not given)	nt	-1%	4	-18	16	-4
CCc1ccc(S(=O)(=O)NCc2ccc(C(=O)NCCN(Cc3ccccc3)C(C)C)cc2)cc1	nt	nt	nt	nt	-91*	-16
CCCCNC(=O)C[C@@H]1C[C@@]2(C(=O)OC)CCCCC=C2N(CCC2=CCCCC2)C1=O	nt	nt	nt	nt	22	5
N#CCC(=O)Nc1ccc(C(=O)OCC(=O)N=c2sccn2Cc2ccccc2Cl)cc1	-10	-8%	4	-46*	0	5
COc1ccc(NC(=O)N2C3CCCC2CC(NC(=O)c2ccccc2)C3)cc1 (stereo not given)	-17	5%	3	-8	0	-6
COc1ccc(Cl)cc1N(CC(=O)N1CCN(Cc2ccccc2)CC1)S(C)(=O)=O	6	-1%	1	-18	-57*	-9
Cc1cc(C)cc(C(O)c2ncc(-c3ccc(C(F)(F)F)cc3)[nH]2)c1 (stereo not given)	nt	nt	nt	nt	0	-13
CCc1ccccc1NC(=O)CSc1nnc(CC)c(CC)n1	0	nt	1	-1	nt	1
Cc1c(C(=O)N2CCC(C)CC2)c(S(=O)(=O)N2CCN(c3cccc(Cl)c3)CC2)c(C)n1C	1	nt	-1	6	nt	2
Cc1ccc(/C=C2/Sc3ccc(C(=O)N4CCN(c5ccccn5)CC4)cc3NC2=O)cc1	-4	0%	4	-46*	0	5
COc1cccc(C(=O)NC2CC3CCCC(C2)N3Cc2ccc(C)cc2)c1 (stereo not given)	-10	-5%	5	-22	-112*	-18
COc1ccccc1NC(=O)NCC1(N(C)C)CCCCC1	4	12%	2	-2	-82*	-25
c1ccc(CNc2nc(-c3ccccc3)nc3ccccc23)cc1	7	3%	2	-2	24	-13
CCN(CC)C(=O)CSc1nc2c(sc(=S)n2-c2ccc(C)cc2C)c(=O)[nH]1	-4	-7%	1	-41*	12	8
O=C(NCCc1nc2ccccc2[nH]1)c1ccc(F)cc1	0	5%	3	-7	-27	-15
O=C(CN1CCCCCCC1)N/N=C/c1ccc(F)cc1F	2	?	5	-32*	-29	-11
Cc1ccc(C(=O)NC2CCN(Cc3ccccc3)CC2)cc1S(=O)(=O)N1CCOCC1	1	2%	2	-14	-67*	-34
CCc1nc2ccc(C(=O)N3CCN(C(=O)c4ccco4)CC3)cn2c1N(C)C(=O)c1cccc(OC)c1	nt	nt	nt	nt	0	-8
CCOc1ccc2oc(=O)cc(CN3CCN(c4cc(C)ccc4C)CC3)c2c1	0	nt	0	-5	nt	-11
CCCN(CC1CC1)C(=O)COC(=O)c1[nH]c(C)c(C(=O)OCC)c1C	-7	?	30*	15	7	15
CCc1ccc2ncc(S(=O)(=O)c3ccc(Cl)cc3)c(N3CCN(CC)CC3)c2c1	-7	nt	-1	-8	nt	-22
CCc1ccccc1NC(=O)CSc1nc2ccccc2n1CC(=O)N(C)C	-6	-1%	2	-12	10	1
CCn1c(=O)c([N+](=O)[O-])c(NCCN(C)C)c2ccccc21	-8	?	-1	-13	-59*	-22
FC(F)C(F)(F)c1cc(-c2ccccc2)n[nH]1	-5	-2%	43*	4	-9	-6
SMILES	D1 potentiator	Chronic BCR inh	D1 agonist	D1 antagonist	D3 antag	D3 ag
Cc1ccc(N2CC(c3nnc(Cc4ccc(F)cc4Cl)o3)CC2=O)cc1 (stereo not given)	-6	nt	5	-7	nt	10
CCN1C=C(Cc2ccccc2C)C2=C(C1)C(c1ccccc1C)C(C#N)=C(N)O2 (stereo not given)	-7	?	2	-5	4	-5
N#Cc1ccccc1OCC(=O)NC(=O)NC1CCS(=O)(=O)C1 (stereo not given)	0	-9%	3	5	5	1
CNCC/C=C1/c2ccccc2CSc2ccccc21	-27	?	19	-51*	-81*	0
Cc1cccc(CN2CCc3c([nH]c4ccccc34)C2)c1	0	3%	4	2	-90*	-15
O=C(Cn1ncc2c3ccccc3n(Cc3cccc(Cl)c3)c2c1=O)NCCC1=CCCCC1	0	nt	4	6	nt	7
CCOC(=O)[C@]12CCCC=C1N(Cc1ccccc1)C(=O)[C@H](CC(=O)N1CCOCC1)C2	nt	nt	nt	nt	12	2
S=c1nc(-c2ccccn2)c(-c2ccccn2)n[nH]1	nt	nt	nt	nt	-78*	-11
Cc1nc2scc(C)n2c(=O)c1S(=O)(=O)Nc1cccc(O)c1	-5	nt	4	-48*	nt	2
COc1ccccc1Cc1nc2ccccc2nc1SCC(=O)NCc1ccc(C)cc1	1	nt	2	16	nt	-4
COc1ccc(C(c2nnnn2C2CCCCC2)N2CCN(C/C=C/c3ccccc3)CC2)cc1 (stereo not given)	nt	nt	nt	nt	-84*	-17
CN(C)CCCNc1nc2sc3c(c2c(=O)n1CCc1ccccc1)CCCCC3	-3	1%	59*	-24	7	-12
COc1ccccc1N(C(=O)c1ccncc1)c1nc(-c2ccc([N+](=O)[O-])cc2)cs1	-2	0%	4	-38*	8	2
Cc1ccccc1CN1CCN(C/C=C/c2ccccc2)CC1	1	10%	2	5	-192*	-41
CCOC(=O)C1CCN(C(=O)Cn2nc(C)n3c(cc4sccc43)c2=O)CC1	-6	nt	1	-42*	nt	5
